{"source": "PubChem BioAssay (EPA / NIEHS)", "note": "Several values for one entry are separate records, joined by “and”; a condition that tells them apart may be missing. Equal entries are not always repeated. Activity calls are given as the source filed them. Rule for the calls: active = hit-call score of the fitted dose curve at least 0.9, where 1 is the maximum; inactive = score below 0.9.", "data": [{"read-out": "Interleukin 17F (IL17F), IL17F (gene 112744)", "test": "BSK_BT_xIL17F: BioMAP Diversity Plus: BT Assay for Interleukin 17F (IL17F) Biomarker Activity (AID 2284243)", "conditions": "primary human B cells with PBMC", "protocol": "BSK_BT is a cell-based, multiplexed-readout assay that uses B cell and peripheral blood mononuclear cells, a human vascular primary cell co-culture, with measurements taken at 24 hours after chemical dosing in a microplate: 96-well plate.BSK_BT_xIL17F is an assay component measured in the BSK_BT assay. It measures secreted IL-17F related to regulation of gene expression using LumineX xMAP technology.Data from the assay component BSK_BT_xIL17F was analyzed at the endpoint, BSK_BT_xIL17F, in the positive analysis fitting direction relative to DMSO as the negative control and baseline of activity. Using a type of cytokine quantitation reporter, gain or loss-of-signal activity can be used to understand protein changes. To generalize the intended target to other relatable targets, this assay endpoint is annotated to the 'cytokine' intended target family, where the subfamily is 'interleukins'.\nThe levels of cell surface (or secreted, indicated by the prefix \"s\") biomarker endpoints were measured by ELISA. Overt cytotoxicity to cells in confluent adherent cultures (all systems other than the BT system) was assessed by measuring total protein levels using sulforhodamine B (SRB) staining in parallel cultures at the time of biomarker measurements, indicated as SRB endpoints. For proliferation assays for adherent cell types, individual cell types are cultured at sub-confluence and relative cell numbers quantified by SRB staining at time points optimized for each system (48 h: 3C and CASM3C systems; 72 h: BT and HDF3CGF systems; 96 h: SAg system). SRB was performed by staining cells with 0.1% SRB after fixation with 10% TCA and reading wells at 560 nm.Viability and proliferation of PBMC (T cells) was quantified by Alamar Blue reduction for the SAg and BT systems. For PBMC viability (referred to as PBMC Cytotoxicity within the assay endpoint names), cells were plated (75,000/well in a 96-well plate) and then chemical samples added for 1 h before addition of activators, SEB and TSST-1 (20 ng/mL final concentration each). Cells were incubated for 90 h. Then, Alamar Blue (20 uL/well) (Invitrogen, Cat DAL1100) was added for 6 h, and the plates were read with a fluorescence microplate reader at 546/580 nm (excitation/emission). For PBMC proliferation, cells were plated and activated as above but incubated for only 16 h prior to addition of Alamar Blue. Plates were read after 6 h.", "values": [{"smiles": "CCOP(=O)(OCC)OC(=CCl)c1ccc(Cl)cc1Cl", "outcome": "inactive"}, {"smiles": "CC(C)(COCC1CO1)COCC1CO1", "note": "(stereo not given)", "AC50": "24.5 µM (active)"}, {"smiles": "Nc1c(Oc2ccccc2)cc(O)c2c1C(=O)c1ccccc1C2=O", "outcome": "inactive"}, {"smiles": "CCOP(=O)(OCC)SCCSCC", "outcome": "inactive"}, {"smiles": "N#CCCC(Br)(C#N)CBr", "note": "(stereo not given)", "AC50": "9.32 µM (active)"}, {"smiles": "Oc1cccc(-c2ccccc2)c1", "outcome": "inactive"}, {"smiles": "CC(C)=CC1C(C(=O)OCc2cccc(Oc3ccccc3)c2)C1(C)C", "note": "(stereo not given)", "AC50": "20 µM (active)"}, {"smiles": "CCOC(=O)CC(=O)CCl", "AC50": "12.4 µM (active)"}, {"smiles": "Nc1ccc(N)cc1", "outcome": "inactive"}, {"smiles": "[Cl][Sn]([c]1ccccc1)([c]1ccccc1)[c]1ccccc1", "AC50": "0.302 µM (active)"}, {"smiles": "Cc1cc(C(C)(C)c2ccc(O)c(C)c2)ccc1O", "outcome": "inactive"}, {"smiles": "CCC(C)(C#N)N=NC(C)(C#N)CC", "note": "(stereo not given)", "outcome": "inactive"}, {"smiles": "NC(=O)CCl", "outcome": "inactive"}, {"smiles": "c1ccc(-c2cccc(-c3ccccc3)c2)cc1", "AC50": "22.6 µM (active)"}, {"smiles": "Cc1c([N+](=O)[O-])c(C)c([N+](=O)[O-])c(C(C)(C)C)c1[N+](=O)[O-]", "AC50": "28.1 µM (active)"}, {"smiles": "CCCCCCCCCCCCN(C)C", "outcome": "inactive"}, {"smiles": "O=C1C=CC(=O)c2ccccc21", "AC50": "0.61 µM (active)"}, {"smiles": "O=C(CCl)NCO", "outcome": "inactive"}, {"smiles": "c1ccc2sc(SNC3CCCCC3)nc2c1", "AC50": "32.1 µM (active)"}, {"smiles": "C=CC(Cl)CCl", "note": "(stereo not given)", "outcome": "inactive"}, {"smiles": "OC(Cc1ccccc1Cl)(Cn1[nH]cnc1=S)C1(Cl)CC1", "note": "(stereo not given)", "outcome": "inactive"}, {"smiles": "CC(C)(C)c1cc([N+](=O)[O-])cc(C(C)(C)C)c1O", "AC50": "13 µM (active)"}, {"smiles": "CCN(CC)C(=O)C(Cl)=C(C)OP(=O)(OC)OC", "outcome": "inactive"}, {"smiles": "O=[N+]([O-])c1cccc2ccccc12", "outcome": "inactive"}, {"smiles": "Cc1ccccc1OP(=O)(Oc1ccccc1)Oc1ccccc1", "outcome": "inactive"}, {"smiles": "CCOC(=O)C(SP(=S)(OC)OC)c1ccccc1", "note": "(stereo not given)", "outcome": "inactive"}, {"smiles": "CC(C)N(C(=O)CCl)c1ccccc1", "AC50": "8.76 µM (active)"}, {"smiles": "CC1(C)[C@H](C(=O)O[C@H](C#N)c2cccc(Oc3ccccc3)c2)[C@@H]1/C=C(\\Cl)C(F)(F)F", "AC50": "17.1 µM (active) and 14.6 µM (active)"}, {"smiles": "Cc1ccccc1OP(=O)(Oc1ccccc1C)Oc1ccccc1C", "AC50": "27.3 µM (active)"}, {"smiles": "CCOC(=O)CCN(SN(C)C(=O)Oc1cccc2c1OC(C)(C)C2)C(C)C", "AC50": "30 µM (active)"}, {"smiles": "Cc1cccc(OP(=O)(Oc2cccc(C)c2)Oc2cccc(C)c2)c1", "outcome": "inactive"}, {"smiles": "O=S(=O)(c1ccc(Cl)cc1)c1cc(Cl)c(Cl)cc1Cl", "AC50": "25.1 µM (active)"}, {"smiles": "Cc1cc(Cl)ccc1N", "outcome": "inactive"}, {"smiles": "CCOP(=S)(OCC)OP(=S)(OCC)OCC", "outcome": "inactive"}, {"smiles": "O=[N+]([O-])c1ccc(Nc2ccccc2)cc1", "outcome": "inactive"}, {"smiles": "C#CCOC(=O)/C=C(C)/C=C/CC(C)CCCC(C)C", "note": "(stereo not given)", "outcome": "inactive"}, {"smiles": "Oc1c(Br)cc(Br)cc1Br", "outcome": "inactive"}, {"smiles": "Cc1cc(Cl)ccc1OC(C)C(=O)O", "note": "(stereo not given)", "outcome": "inactive"}, {"smiles": "O=S(=O)(C(Cl)(Cl)Cl)C(Cl)(Cl)Cl", "AC50": "3.03 µM (active)"}, {"smiles": "CCCCN(CCCC)C(=S)[S-].CCCCN(CCCC)C(=S)[S-].[Ni+2]", "outcome": "inactive"}]}]}
